Results: the supplement of paper PMC6555819

Assays:
Experiment in all cases: PBM binding z-score (relative to random genomic background probes); higher = stronger binding; sequences stand for … in GC…GCGATTGACAGCGTAGAATGAAGG
[1] = test system: FXR:RXRa (NR concentration 270 nM, RXRa partner concentration 90 nM)
How it was run: (§1)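 Ligand-free nuclear receptor dimers were bound for 1 h to custom Agilent 4×180K protein-binding microarrays. Detection used antibodies against each partner (one per run). Binding z-scores rest on regression-normalized fluorescence, with random background probes as the reference.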

[2] = test system: LXRa:RXRa (NR concentration 270 nM, RXRa partner concentration 90 nM)
How it was run: as §1

[3] = test system: LXRa homodimer (NR concentration 270 nM)
How it was run: as §1

[4] = test system: LXRb:RXRa (NR concentration 270 nM, RXRa partner concentration 90 nM)
How it was run: as §1

[5] = test system: LXRb homodimer (NR concentration 270 nM)
How it was run: as §1

[6] = test system: PPARa:RXRa (NR concentration 270 nM, RXRa partner concentration 90 nM)
How it was run: as §1

[7] = test system: PPARg:RXRa (NR concentration 180 nM, RXRa partner concentration 90 nM)
How it was run: as §1

[8] = test system: PPARg:RXRa 270nM:90nM, anti-RXR (NR concentration 270 nM, RXRa partner concentration 90 nM)
How it was run: as §1

[9] = test system: PPARg:RXRa 30nM:10nM, anti-RXR (NR concentration 30 nM, RXRa partner concentration 10 nM)
How it was run: as §1

[10] = test system: PPARg:RXRa 90nM:30nM, anti-RXR (NR concentration 90 nM, RXRa partner concentration 30 nM)
How it was run: as §1

[11] = test system: PPARg:RXRa DBDmut IVT, anti-RXR (DBD mutation: RXRa K156A/R161A, NR concentration 270 nM, RXRa partner concentration 90 nM)
How it was run: as §1

[12] = test system: PPARg:RXRa IVT, anti-PPARg (NR concentration 270 nM, RXRa partner concentration 90 nM)
How it was run: as §1

[13] = test system: PPARg DBDmut:RXRa IVT, anti-PPARg (DBD mutation: PPARg1 K132A/R137A, NR concentration 270 nM, RXRa partner concentration 90 nM)
How it was run: as §1

[14] = test system: PPARg DBDmut IVT, anti-PPARg (DBD mutation: PPARg1 K132A/R137A, NR concentration 270 nM)
How it was run: as §1

[15] = test system: PPARg homodimer (NR concentration 180 nM)
How it was run: as §1

[16] = test system: PXR:RXRa (NR concentration 270 nM, RXRa partner concentration 90 nM)
How it was run: as §1

[17] = test system: PXR homodimer (NR concentration 270 nM)
How it was run: as §1

[18] = test system: RARa:RXR (NR concentration 270 nM, RXRa partner concentration 90 nM)
How it was run: as §1

[19] = test system: RARa homodimer (NR concentration 270 nM)
How it was run: as §1

[20] = test system: RARb:RXRa (NR concentration 270 nM, RXRa partner concentration 90 nM)
How it was run: as §1

Sequence	PBM binding z-score [1]	PBM binding z-score [2]	PBM binding z-score [3]	PBM binding z-score [4]	PBM binding z-score [5]	PBM binding z-score [6]	PBM binding z-score [7]	PBM binding z-score [8]	PBM binding z-score [9]	PBM binding z-score [10]	PBM binding z-score [11]	PBM binding z-score [12]	PBM binding z-score [13]	PBM binding z-score [14]	PBM binding z-score [15]	PBM binding z-score [16]	PBM binding z-score [17]	PBM binding z-score [18]	PBM binding z-score [19]	PBM binding z-score [20]
ATAGAAAGGTCGACGAGGTGAGTATACACCGTTT	4.55	2.95	0.22	2.52	0.294	4.18	2.91	2.81	1.55	2.17	0.284	1.82	1.11	0.417	1.76	2.87	0.566	3.6	0.784	3.72
ATATGTAGGTTAGATGGGGTCATTCAGACTAGGC	4.98	5.67	3.54	4.97	1.56	5.11	5.98	5.22	2.6	4.55	6.56	6.05	2.97	2.15	2.79	6.56	4.01	6.01	1.98	2.93
CCTAGTTGGTCCAGGTCACACACGCTATAGGTAC	1.93	2.22	1.52	2.41	0.771	2.58	1.47	1.46	0.532	1.01	1.21	2.28	0.272	0.266	2.22	2.34	1.6	2.66	1.7	2.59
GGAACGCGGGCAAGTTGATAGCAGAGTTTGATGG	-0.639	-0.548	-0.597	-1.24	-0.732	-0.903	0.256	-0.889	-0.573	-0.957	-0.223	-0.448	-0.461	-1.56	-0.831	-0.588	-0.209	-0.839	-1.25	0.294
ATCTCTAGGTAAAGATAGGTCAGTGAATGCAAAT	0.743	5.46	1	2.53	0.609	1.87	0.963	1.24	0.668	0.741	2.37	2.45	1.34	1.35	1.17	1.05	0.597	1.52	1.54	1.81
CCTAGTTGGTCAGGAGTTCACACACCGGATATGA	1.64	2.22	1.92	1.85	0.3	2.2	1.24	1.95	0.752	1.49	1.01	1.1	0.396	0.284	2.47	3.66	3.68	2.36	1.42	2.39
CCTAGCAGGCCAATATGGGTCACTCAAGGCTTGA	0.719	2.76	-0.00824	1.41	-0.863	3.05	1.57	1.86	0.00421	1.15	3.27	4.11	-0.447	-0.637	0.511	1.14	-0.649	1.65	-0.474	1.44
ATCGAAAGTTCGACGAGGTGAGTATACACCGTTT	0.939	0.833	-0.161	0.494	0.233	1.18	0.693	0.561	0.0902	0.117	-0.191	0.687	0.332	1.16	0.996	1.42	2.24	1.03	-0.0858	2.32
ATCTCTAGCTAAAAGTTCAGTGAATCCCGAGGAT	0.149	0.948	1.36	0.693	0.99	0.474	0.264	1.29	0.52	0.949	-0.639	-0.151	0.697	1.23	0.702	1.3	1.49	0.379	0.986	2.17
TGAATGTGGTTAAAGATCAGGGAACGTGGCGTCG	-0.133	-0.264	0.0303	-0.186	0.696	0.692	1.33	2.69	1.45	2.47	-0.308	0.475	0.142	1.06	0.818	-0.282	-0.00828	-0.185	0.484	-0.112
GCGACTCGGGCATCAGCAGGTTACCATAACTTAA	-0.428	-0.386	-0.511	-0.334	-1.48	0.263	0.266	-0.256	-0.629	-0.12	0.301	-0.204	-0.845	-1.46	-0.774	-0.236	-0.725	0.133	-0.931	0.242
ACTAGCAGGCCACGGGTCACTCAAGATTAGTCCG	0.933	1.15	-0.0855	1.3	-0.734	2.7	3.18	3.72	1.75	3.53	1.77	3.02	0.251	-0.351	0.555	1.52	-0.598	2.05	-0.386	2.17
ATCTCTAGGAAAAGTTCAGTGAAAGATCGATAGA	0.71	1.22	0.761	0.737	0.622	0.611	0.521	1.56	0.619	1.36	-0.273	0.00412	1.12	0.44	0.701	1.43	1.46	0.476	1.52	2.17
TCTTGTAGATCAATCAGGTTAAGAAAGCCTGAGT	0.77	0.362	0.00408	0.532	0.279	0.703	-0.495	1.31	2.82	2.3	1.98	0.808	1.29	0.885	-0.302	0.413	-0.0985	0.669	-0.252	0.281
